From PubChem BioAssay
Mdm2 MdmX PPI = inhibitors of human Mdm2-MdmX association, primary screen, cell-based, luminescence, split luciferase, SaOS-2, uHTS; Protein Mdm4 (Homo sapiens) + E3 ubiquitin-protein ligase Mdm2 (Homo sapiens), …; actives 3% (n = 330,000); AID 485346, 2010; SaOS-2 split-luciferase Mdm2/MdmX complementation; inhibition, % at 8 µM;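 active means inhibition of at least 50% at 8 µM in the primary screen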
Beta apoptosis = inhibitors of cytokine-induced beta cell apoptosis, primary screen, luminescence. INS-1E cytokine-induced death, ATP luminescence, 48 h; percent of positive-control rescue, neutral wells zero. protection from apoptosis, % (test concentration not listed). actives 0.8% (n = 300,000). AID 435005, 2010;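 active means Every replicate reaches about 75%, or at least half do and their mean reaches it too, limit read from the data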;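 further: 0% = cytokine-treated negative control wells and 100% = positive control rescue; higher means more ATP so stronger rescue from cytokine killing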
Gli-Sufu block = Gli-Sufu pathway antagonists, primary screen, luciferase luminescence, Sufu-KO-LIGHT cells, uHTS; Sufu-KO-LIGHT fibroblasts, Gli luciferase reporter luminescence; inhibition, % at 5 µM; actives 0.74% (n = 340,000);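 active means inhibition above about 55%, limit read from the data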;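 further: 0% = DMSO-treated cells and 100% = wells with medium but no cells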
Jurkat NFkB inh = inhibitors of induced NF-kB luciferase reporter, primary screen, TCR NF-kB activation inhibitor project, cell-based, luminescence, uHTS | Jurkat, PMA/ionomycin-induced NF-kB luciferase reporter | inhibition, % at 4 µM | actives 0.53% (n = 330,000) | AID 435003, 2010; in the data active means inhibition above about 50%
697 NFkB inh = inhibitors of PMA/ionomycin-induced NF-kB reporter, 697 cells, primary screen, B-cell NF-kB inhibitor project, cell-based, luminescence, uHTS; 697 B-cell NF-kB luciferase reporter, 16 h; inhibition, % at 4 µM; actives 0.33% (n = 330,000); AID 435022, 2010; in the data active means inhibition above about 35%
Gli-Sufu confirm = Gli-SUFU pathway antagonists, confirmation, single concentration, luciferase luminescence, Sufu-KO-LIGHT cells. AID 602428, 2012. inhibition, % at 5 µM. actives 40% (n = 2,500). shares compounds with Gli-Sufu block. Gli luciferase reporter;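 active means mean inhibition at 5 µM reaching about 45%, limit read from the data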;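 further: plate controls were DMSO-treated cells for no effect and wells lacking cells for full effect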
Gli cytotox = cytotoxicity in Sufu-KO-LIGHT cells, confirmation, cytotoxicity control for Gli-SUFU antagonist project, cell-based, ATP luminescence, single concentration; actives 32% (n = 2,500); cytotoxicity, % at 5 µM; shares compounds with Gli-Sufu block;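 active means mean cytotoxicity at 5 µM above about 25%, limit read from the data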;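 further: cells exposed to compound overnight for roughly 16 to 18 hours; plate controls were DMSO wells with cells for no effect and medium without cells for full effect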
Wnt3a counter = Wnt3a reporter signal inhibition, confirmation, counter-screen for Gli-SUFU antagonist project, Wnt-LIGHT cells, luminescence, single concentration. Wnt3a-driven luciferase reporter. shares compounds with Gli-Sufu block. inhibition, % at 6.25 µM. actives 20% (n = 2,500);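 active means mean inhibition above about 25%, limit read from the data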
* = called active by the depositor; x = no result shown. This is a sample that favours compounds with a hit; in the whole collection about 4% have one here.

SMILES | Mdm2 MdmX PPI | Beta apoptosis | Gli-Sufu block | Jurkat NFkB inh | 697 NFkB inh | Gli-Sufu confirm | Gli cytotox | Wnt3a counter
Cc1ccc(C(=O)N2CCN(c3ncc(C(F)(F)F)cc3Cl)CC2)s1 | 11 | -3 | 58* | 4 | -31 | 18 | -1 | -41
O=C(O)c1[nH]c2ccc(Cl)cc2c1CC(=O)N1CCN(C(=O)c2ccco2)CC1 | 0 | 4 | -4 | -17 | -16 | x | x | x
C[C@@H]1COC(=O)[C@H](NC(=O)OCC2c3ccccc3-c3ccccc32)C/C=C\C[C@@H](CC(=O)N(CCO)Cc2ccccc2)C(=O)N1 | -3 | 39 | 55* | 5 | 8 | 48* | 30* | -14
C=CCSc1nccc(-c2nn(-c3ccc(C)cc3)ccc2=O)n1 | 46 | 10 | -23 | 50 | -60 | x | x | x
O=C(CSc1nc2ccccc2c(=O)n1CCCC(=O)N1CCCC1)NCc1ccco1 | 18 | -5 | 6 | 5 | 23 | x | x | x
CCN1CCN(C(=O)C2CCCN(c3ncnc4c3nc3n4CCCCC3)C2)CC1 (centres undefined) | 13 | 1 | 50 | -10 | 1 | 12 | -1 | 3
Clc1ccc(SCCOCCN2CCCCC2)cc1 | 10 | -1 | 79* | -11 | -3 | 28 | 13 | -26
CCc1ccccc1NC(=S)N(CCCN1CCN(C)CC1)Cc1cccs1 | -6 | 1 | 54 | -1 | -1 | 17 | 4 | 14
Clc1ccc(-c2cn(-c3ccc(Cl)cc3)c3[n+]2CCCCC3)cc1 | 37 | 30 | 58* | 14 | 10 | 58* | 29* | -43
CN1CCN(C(CC(=O)Nc2cccc(O)c2)C(=O)O)CC1 (centres undefined) | 23 | -5 | x | 4 | 21 | x | x | x
CCCNC(=O)c1ccccc1NC(=O)c1ccc2c(=O)n3c(nc2c1)CCC3 | -12 | -1 | 96* | -6 | -9 | 22 | 15 | -1
CCCC(=O)Nc1nc2ccc(OC)cc2s1 | -59 | -3 | -73 | -75 | -113 | x | x | x
Cc1ccc2c(c1)nnn2C1CCN(S(=O)(=O)c2ccc(C(=O)N3C(C)CCCC3C)cc2)CC1 (centres undefined) | 26 | 106* | 67* | 15 | -52 | 69* | 30* | 18
CCC1Sc2ccc(S(=O)(=O)CCC(=O)Nc3ccccc3Cl)cc2NC1=O (centres undefined) | 4 | -8 | 51 | -7 | -23 | 12 | 23 | 17
Cc1nnsc1C(=O)Nc1ccc(S(=O)(=O)N2CCC(C)CC2)cc1 | -3 | 4 | 54 | 12 | -61 | 28 | 23 | -59
COc1c(OC(C)=O)c(=O)n2c3ccccc3c3ccnc1c32 | 24 | 11 | -4 | 2 | 24 | x | x | x
CCC(C)N(C(=O)CSc1nc(C)c(C)c(C)c1C#N)C1CCS(=O)(=O)C1 (centres undefined) | -33 | -7 | 54 | -5 | 7 | 11 | 7 | -23
O=C(O)c1ccc(Nc2nc(-c3ccc([N+](=O)[O-])cc3)nc3ccccc23)cc1 | 1 | 4 | -5 | -1 | 10 | x | x | x
CC1(C)Cc2cccc(OCC(=O)Nc3cccnc3Cl)c2O1 | 6 | 2 | -11 | 17 | -5 | x | x | x
Cc1[nH]c(C)c(S(=O)(=O)NCc2ccccc2Cl)c1C(=O)N1CCCC1 | -1 | -1 | 58* | -6 | -8 | 15 | 7 | -2
FC(F)(F)c1ccc(CN2C[C@@H]3C(c4ccccc4)C4(c5cccnc5)CC3(C4)[C@H]2c2ccccc2)cc1 (some centres undefined) | 25 | 13 | 8 | -13 | -31 | x | x | x
Cc1cc(NC(=O)Cc2ccccc2)c2ccccc2n1 | 26 | 57 | 66* | 29 | -28 | 59* | 37* | 30*
